# Several values for one entry are separate records, joined by “and”; a condition that tells them apart may be missing. Equal values may be shown once. In all, about 5,500 compounds went through this assay and about 2,000 (36%) were called active. About 18% were inconclusive and are not listed. No stated cut-off is given here; in the data, active means normalized growth mostly below about 0.91 (no sharp cut-off); inconclusive means no clear call, values can overlap the other calls; inactive means mostly above about 0.92. The list shows a part of the results. A structure can be active in one record and inactive in another.
# Experiment: chemical genetic growth profiling, strain panel (AID 1159580);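 further: tested at 20 µM; growth read once vehicle control cultures reached saturation at 30 °C; 1 = growth at the plate median or of vehicle wells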
# Conditions: growth OD
smiles,measurement,setting,value
CC[N+](C)(C)c1cccc(O)c1,normalized growth,"S. cerevisiae deletion strains, locus YJR075W, strain HOC1, stronger effect = lower value",0.985 (inactive) and 1.04 (inactive)
same,normalized growth,"S. cerevisiae deletion strains, locus YKL009W, strain mrt4, stronger effect = lower value",1 (inactive)
same,normalized growth,"S. cerevisiae deletion strains, locus YKL068W, stronger effect = lower value",0.985 (inactive)
same,normalized growth,"S. cerevisiae deletion strains, locus YKL085W, strain MDH1 (second series), stronger effect = lower value",1 (inactive)
same,normalized growth,"S. cerevisiae deletion strains, locus YKL085W, strain MDH1, stronger effect = lower value",1 (inactive)
same,normalized growth,"S. cerevisiae deletion strains, locus YKL160W, strain elf1, stronger effect = lower value",1.06 (inactive)
same,normalized growth,"S. cerevisiae deletion strains, locus YKL190W, strain CNB1, stronger effect = lower value",1.01 (inactive)
same,normalized growth,"S. cerevisiae deletion strains, locus YKR001C, strain vps1, stronger effect = lower value",0.97 (inactive)
same,normalized growth,"S. cerevisiae deletion strains, locus YKR026C, strain gcn3, stronger effect = lower value",1 (inactive)
same,normalized growth,"S. cerevisiae deletion strains, locus YKR091W, strain srl3, stronger effect = lower value",1.01 (inactive)
same,normalized growth,"S. cerevisiae deletion strains, locus YLL001W, strain dnm1, stronger effect = lower value",1.06 (inactive)
same,normalized growth,"S. cerevisiae deletion strains, locus YLL026W, stronger effect = lower value",1 (inactive)
same,normalized growth,"S. cerevisiae deletion strains, locus YLL041C, strain sdh2, stronger effect = lower value",1.01 (inactive)
same,normalized growth,"S. cerevisiae deletion strains, locus YLR027C, strain aat2, stronger effect = lower value",1.02 (inactive)
same,normalized growth,"S. cerevisiae deletion strains, locus YLR039C, strain RIC1, stronger effect = lower value",0.993 (inactive)
same,normalized growth,"S. cerevisiae deletion strains, locus YLR058C, strain SHM2, stronger effect = lower value",0.982 (inactive)
same,normalized growth,"S. cerevisiae deletion strains, locus YLR102C, strain apc9, stronger effect = lower value",0.977 (inactive)
same,normalized growth,"S. cerevisiae deletion strains, locus YLR113W, strain HOG1, stronger effect = lower value",0.996 (inactive)
same,normalized growth,"S. cerevisiae deletion strains, locus YLR221C, strain rsa3, stronger effect = lower value",1.03 (inactive)
same,normalized growth,"S. cerevisiae deletion strains, locus YLR258W, strain gsy2, stronger effect = lower value",1.01 (inactive)
same,normalized growth,"S. cerevisiae deletion strains, locus YLR262C, strain YPT6 (second series), stronger effect = lower value",1.05 (inactive)
same,normalized growth,"S. cerevisiae deletion strains, locus YLR262C, strain YPT6, stronger effect = lower value",1 (inactive)
same,normalized growth,"S. cerevisiae deletion strains, locus YLR268W, strain sec22, stronger effect = lower value",0.917 (inactive)
same,normalized growth,"S. cerevisiae deletion strains, locus YLR320W, strain mms22, stronger effect = lower value",1.06 (inactive)
same,normalized growth,"S. cerevisiae deletion strains, locus YLR330W, strain CHS5, stronger effect = lower value",0.992 (inactive)
same,normalized growth,"S. cerevisiae deletion strains, locus YLR342W, strain FKS1 (second series), stronger effect = lower value",1.04 (inactive)
same,normalized growth,"S. cerevisiae deletion strains, locus YLR342W, strain FKS1, stronger effect = lower value",1.02 (inactive)
same,normalized growth,"S. cerevisiae deletion strains, locus YLR357W, strain rsc2, stronger effect = lower value",1.01 (inactive)
same,normalized growth,"S. cerevisiae deletion strains, locus YLR370C, strain arc18, stronger effect = lower value",1.01 (inactive)
same,normalized growth,"S. cerevisiae deletion strains, locus YLR371W, strain rom2, stronger effect = lower value",0.969 (inactive)
same,normalized growth,"S. cerevisiae deletion strains, locus YLR384C, strain iki3, stronger effect = lower value",0.996 (inactive)
same,normalized growth,"S. cerevisiae deletion strains, locus YLR418C, strain cdc73, stronger effect = lower value",0.954 (inactive)
same,normalized growth,"S. cerevisiae deletion strains, locus YML016C, strain PPZ1, stronger effect = lower value",0.992 (inactive)
same,normalized growth,"S. cerevisiae deletion strains, locus YML032C, strain rad52, stronger effect = lower value",0.954 (inactive)
same,normalized growth,"S. cerevisiae deletion strains, locus YML120C, strain ndi1, stronger effect = lower value",1.04 (inactive)
same,normalized growth,"S. cerevisiae deletion strains, locus YML124C, strain tub3, stronger effect = lower value",0.984 (inactive)
same,normalized growth,"S. cerevisiae deletion strains, locus YMR058W, strain fet3, stronger effect = lower value",1.02 (inactive)
same,normalized growth,"S. cerevisiae deletion strains, locus YMR078C, strain ctf18, stronger effect = lower value",0.96 (inactive)
same,normalized growth,"S. cerevisiae deletion strains, locus YMR125W, strain sto1, stronger effect = lower value",1.05 (inactive)
same,normalized growth,"S. cerevisiae deletion strains, locus YMR129W, stronger effect = lower value",1.01 (inactive)
same,normalized growth,"S. cerevisiae deletion strains, locus YMR205C, strain PFK2, stronger effect = lower value",1.04 (inactive)
same,normalized growth,"S. cerevisiae deletion strains, locus YMR223W, strain ubp8, stronger effect = lower value",0.996 (inactive)
same,normalized growth,"S. cerevisiae deletion strains, locus YMR231W, strain pep5, stronger effect = lower value",1 (inactive)
same,normalized growth,"S. cerevisiae deletion strains, locus YMR263W, strain SAP30, stronger effect = lower value",0.993 (inactive)
same,normalized growth,"S. cerevisiae deletion strains, locus YMR307W, strain GAS1, stronger effect = lower value",0.956 (inactive) and 1.04 (inactive)
same,normalized growth,"S. cerevisiae deletion strains, locus YNL067W, strain RPL9B, stronger effect = lower value",0.975 (inactive)
same,normalized growth,"S. cerevisiae deletion strains, locus YNL071W, strain lat1, stronger effect = lower value",1.02 (inactive)
same,normalized growth,"S. cerevisiae deletion strains, locus YNL128W, strain TEP1, stronger effect = lower value",0.991 (inactive)
same,normalized growth,"S. cerevisiae deletion strains, locus YNL153C, strain GIM3, stronger effect = lower value",0.982 (inactive)
same,normalized growth,"S. cerevisiae deletion strains, locus YNL175C, strain NOP13, stronger effect = lower value",0.999 (inactive)
same,normalized growth,"S. cerevisiae deletion strains, locus YNL183C, strain NPR1, stronger effect = lower value",0.95 (inactive)
same,normalized growth,"S. cerevisiae deletion strains, locus YNL197C, strain WHI3, stronger effect = lower value",1 (inactive)
same,normalized growth,"S. cerevisiae deletion strains, locus YNL209W, strain ssb2, stronger effect = lower value",1.01 (inactive)
same,normalized growth,"S. cerevisiae deletion strains, locus YNL224C, strain SQS1, stronger effect = lower value",1.02 (inactive)
same,normalized growth,"S. cerevisiae deletion strains, locus YNL233W, strain BNI4, stronger effect = lower value",0.979 (inactive)
same,normalized growth,"S. cerevisiae deletion strains, locus YNL248C, strain rpa49, stronger effect = lower value",1.07 (inactive)
same,normalized growth,"S. cerevisiae deletion strains, locus YNL250W, strain rad50, stronger effect = lower value",0.982 (inactive)
same,normalized growth,"S. cerevisiae deletion strains, locus YNL271C, strain bni1, stronger effect = lower value",0.977 (inactive)
same,normalized growth,"S. cerevisiae deletion strains, locus YNL298W, strain CLA4, stronger effect = lower value",0.979 (inactive)
same,normalized growth,"S. cerevisiae deletion strains, locus YNL307C, strain MCK1, stronger effect = lower value",0.973 (inactive)
same,normalized growth,"S. cerevisiae deletion strains, locus YNL322C, strain KRE1 (second series), stronger effect = lower value",1.02 (inactive)
same,normalized growth,"S. cerevisiae deletion strains, locus YNL322C, strain KRE1, stronger effect = lower value",0.993 (inactive)
same,normalized growth,"S. cerevisiae deletion strains, locus YNR049C, strain mso1, stronger effect = lower value",1.01 (inactive)
same,normalized growth,"S. cerevisiae deletion strains, locus YNR052C, strain pop2, stronger effect = lower value",0.984 (inactive)
same,normalized growth,"S. cerevisiae deletion strains, locus YOL006C, strain TOP1, stronger effect = lower value",0.948 (inactive)
same,normalized growth,"S. cerevisiae deletion strains, locus YOL012C, strain htz1",0.664 (inactive)
same,normalized growth,"S. cerevisiae deletion strains, locus YOL147C, strain pex11, stronger effect = lower value",0.982 (inactive)
same,normalized growth,"S. cerevisiae deletion strains, locus YOR001W, strain rrp6, stronger effect = lower value",0.951 (inactive)
same,normalized growth,"S. cerevisiae deletion strains, locus YOR061W, strain CKA2, stronger effect = lower value",0.989 (inactive)
same,normalized growth,"S. cerevisiae deletion strains, locus YOR069W, strain VPS5, stronger effect = lower value",0.986 (inactive)
same,normalized growth,"S. cerevisiae deletion strains, locus YOR070C, strain gyp1, stronger effect = lower value",1 (inactive)
same,normalized growth,"S. cerevisiae deletion strains, locus YOR080W, strain dia2, stronger effect = lower value",1 (inactive)
same,normalized growth,"S. cerevisiae deletion strains, locus YOR083W, strain WHI5 (second series), stronger effect = lower value",0.991 (inactive)
same,normalized growth,"S. cerevisiae deletion strains, locus YOR083W, strain WHI5, stronger effect = lower value",1.05 (inactive)
same,normalized growth,"S. cerevisiae deletion strains, locus YOR106W, strain vam3, stronger effect = lower value",1.05 (inactive)
same,normalized growth,"S. cerevisiae deletion strains, locus YOR136W, strain idh2, stronger effect = lower value",0.986 (inactive)
same,normalized growth,"S. cerevisiae deletion strains, locus YOR144C, strain elg1, stronger effect = lower value",0.979 (inactive)
same,normalized growth,"S. cerevisiae deletion strains, locus YOR184W, strain ser1, stronger effect = lower value",0.955 (inactive)
same,normalized growth,"S. cerevisiae deletion strains, locus YOR231W, strain MKK1, stronger effect = lower value",0.997 (inactive)
same,normalized growth,"S. cerevisiae deletion strains, locus YOR265W, strain rbl2, stronger effect = lower value",1.01 (inactive)
same,normalized growth,"S. cerevisiae deletion strains, locus YOR270C, strain vph1, stronger effect = lower value",1.07 (inactive)
same,normalized growth,"S. cerevisiae deletion strains, locus YOR290C, strain snf2, stronger effect = lower value",1.04 (inactive)
same,normalized growth,"S. cerevisiae deletion strains, locus YOR316C, strain cot1, stronger effect = lower value",0.975 (inactive)
same,normalized growth,"S. cerevisiae deletion strains, locus YPL051W, strain arl3, stronger effect = lower value",1.04 (inactive)
same,normalized growth,"S. cerevisiae deletion strains, locus YPL055C, strain LGE1, stronger effect = lower value",1.01 (inactive) and 1.17 [resistant] (active)
same,normalized growth,"S. cerevisiae deletion strains, locus YPL078C, strain atp4, stronger effect = lower value",1.06 (inactive)
same,normalized growth,"S. cerevisiae deletion strains, locus YPL106C, strain sse1, stronger effect = lower value",1.02 (inactive)
same,normalized growth,"S. cerevisiae deletion strains, locus YPL240C, strain hsp82, stronger effect = lower value",1.01 (inactive)
same,normalized growth,"S. cerevisiae deletion strains, locus YPL241C, strain CIN2, stronger effect = lower value",1 (inactive) and 1.01 (inactive)
same,normalized growth,"S. cerevisiae deletion strains, locus YPL256C, strain CLN2, stronger effect = lower value",0.981 (inactive)
same,normalized growth,"S. cerevisiae deletion strains, locus YPR119W, strain clb2, stronger effect = lower value",0.992 (inactive)
same,normalized growth,"S. cerevisiae deletion strains, locus YPR141C, strain kar3, stronger effect = lower value",0.96 (inactive)
same,normalized growth,"S. cerevisiae deletion strains, locus YPR163C, strain tif3, stronger effect = lower value",0.97 (inactive)
same,normalized growth,"S. cerevisiae deletion strains, locus YPR167C, strain met16, stronger effect = lower value",0.979 (inactive)
same,normalized growth,"S. cerevisiae deletion strains, strain wtn01, stronger effect = lower value",0.937 (inactive)
same,normalized growth,"S. cerevisiae strains, strain wild type, stronger effect = lower value",0.996 (inactive)
